# Shown are actives, neighbours in structure and some others; about 1.9% of the full set was active somewhere.
# VLA-4 agonist: enhancers of LDV-FITC binding to VLA-4 integrin, primary screen, Jurkat cells, flow cytometry. activation, % at 10 µM (by protocol). AID 528, 2006. 24,000 tested, under 10 active. Integrin alpha-4 (Homo sapiens), P13612;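 active means fluorescent ligand binding to cells raised by more than 40% of the manganese-induced maximum; inconclusive means compound's own fluorescence above 85% of the ligand control signal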
# Autofluor Jurkat: compound autofluorescence on Jurkat cells, primary screen, artefact control for VLA-4 allosteric ligand project, cell-based, flow cytometry. AID 576, 2007. hits give high values; 1 = vehicle-only cell background. fluorescence ratio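 (tested at 10 µM compound in the well)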. hit rate 0.61% among 24,000;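 active means fluorescence ratio above 2.44, which is 1 plus 3 SD of all ratios; inconclusive means signal too bright to measure linearly, ratio around 10 or more; inactive means fluorescence ratio below 2.44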;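 further: green fluorescence of cells measured with 488 nm excitation and 530 nm emission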
# VLA-4 antagonist: inhibitors of LDV-FITC binding to Mn2+-activated VLA-4, primary screen, Jurkat cells; Integrin alpha-4 (Homo sapiens), P13612; LDV-FITC binding with Mn2+, flow cytometry; 100% = Mn2+-driven binding gain fully reversed; inhibition, % at 10 µM (by protocol); hit rate 0.2% among 24,000; AID 529, 2006;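 active means inhibition above 50%; inconclusive means compound itself fluorescent, judged against control cell fluorescence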
# FPR ligand: human FPR ligands by binding competition, primary screen, cell-based, FPRL1 counter-screen, flow cytometry. fMet-Leu-Phe receptor (Homo sapiens), P21462. FPR-expressing cells, fluorescent ligand binding. inhibition, % (test concentration not listed). hit rate 0.74% among 24,000. AID 440, 2006
# LNCaP diff act: activators of LNCaP prostate cell differentiation, primary screen, flow cytometry side scatter. 4 d. side scatter shift, % at 10 µM. hit rate 0.56% among 24,000;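 active means side scatter shift above 30%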;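 further: androgen-responsive LNCaP prostate cancer cells in charcoal-stripped serum medium; higher shift means more granular cells and more differentiation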
# FPRL1 binder: human FPRL1 ligands by binding competition, primary screen, cell-based, FPR counter-screen, flow cytometry. FPRL1-expressing cells, fluorescent ligand binding inhibition. inhibition, % (concentration not given with the values). hit rate 0.3% among 24,000
# Target sequence (P25090 whole entry, looked up): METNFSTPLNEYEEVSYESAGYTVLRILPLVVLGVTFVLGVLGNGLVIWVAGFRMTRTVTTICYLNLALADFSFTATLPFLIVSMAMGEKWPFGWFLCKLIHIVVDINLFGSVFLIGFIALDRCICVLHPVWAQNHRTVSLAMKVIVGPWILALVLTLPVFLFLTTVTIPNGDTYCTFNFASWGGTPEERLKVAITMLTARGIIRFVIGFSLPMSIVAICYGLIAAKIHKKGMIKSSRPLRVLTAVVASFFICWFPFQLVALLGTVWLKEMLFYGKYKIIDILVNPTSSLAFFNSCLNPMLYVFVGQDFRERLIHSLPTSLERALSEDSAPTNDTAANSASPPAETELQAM
# Hits are given with their value; 0 = inactive; ? = inconclusive. Unless noted, no stated cut-off is given here; in the data, active means inhibition above about 30%; inconclusive means no clear call, values can overlap the other calls; inactive means below that.
SMILES,VLA-4 agonist,Autofluor Jurkat,VLA-4 antagonist,FPR ligand,LNCaP diff act,FPRL1 binder
Cc1cccn2c(=O)c3cc(C(=O)N4CCN(c5ccccc5)CC4)n(C)c3nc12,0,0,0,0,0,0
Cc1cccc(-c2nsc(SCC(=O)Nc3nccs3)n2)c1,0,0,0,0,34,0
CCOc1ccccc1NC(=O)CCC(=O)Nc1ccc2nc(N3CCN(C)CC3)cc(C)c2c1,0,0,0,0,0,0
CCC(=O)N1CCNC(=O)C1CC(=O)Nc1ccc(C)c(Cl)c1 (centres undefined),0,0,52,0,0,0
O=C(CCN1C(=O)COc2ccccc21)NCc1cccs1,0,0,0,0,0,0
CC1Cc2ccccc2N1C(=O)Cn1c(=O)oc2cc(S(=O)(=O)N3CCCCC3)ccc21 (centres undefined),?,5.1,?,0,0,0
CCOC(=O)CC(C#N)c1cn(C)c2ccccc12 (centres undefined),?,2.8,?,0,0,0
COc1ccc(-c2coc3c(CN4CCCCC4)c(O)c(CN4CCCCC4)c(O)c3c2=O)cc1,0,0,0,0,36,0
